# Laboratory results published in publication PMC5892938, “SARNAclust: Semi-automatic detection of RNA protein binding motifs from immunoprecipitation data”.
# In all, about 11,000 sequences were measured (“log2 fold change”: median about 0.00022, highest 2% from about 0.34 on). The list shows a part of the results.
# Molecular target: GST-SBP-SLBP (stem-loop binding protein) (Homo sapiens, UniProt Q14493 1-270)
# Assay: targeted RNA Bind-n-Seq; RBNS binding buffer: 25 mM Tris pH 7.5, 150 mM KCl, 3 mM MgCl2, 0.1% Tween, 0.5 mg/mL BSA, 1 mM DTT; 27 nM protein, 750 pM RNA pool; temperature not stated; high values mean tight binding
# Conditions: protein: recombinant; tags: N-terminal GST and SBP (pGEX6P1-SBP); structured_RNA
# In short: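 The GST-SBP-tagged protein was expressed in Rosetta(DE3) pLysS E. coli, glutathione-purified and incubated at 27 nM with 750 pM of a designed, T7-transcribed RNA oligo pool in RBNS binding buffer. Bound RNA was reverse transcribed with a 10-nucleotide barcoded primer, PCR-amplified and sequenced on a MiSeq with 200-cycle paired-end reads. Reads were joined with FLASH, aligned with HISAT2 and collapsed by barcode. The binding signal is the DEseq log2 fold change of read counts per sequence.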
row,Sequence,binding signal [log2 fold change]
1,GGUCACGUCUCAAUCAACUCGCAAGAGGGGGGGAAAACCCCUUUACCCUCACAAUCAACAGCUCGCAGUCAAG,0.536 ± 0.414
2,GGUCACGUCUCAAUCAACUCACAAGAGGGGGGGAAAACCCCUUUACCCUCACUCUCAACAGCUCGCAGUCAAG,0.304 ± 0.385
3,GGUCACGUCUCAAUCAACUCACAAGAGGGGGGGAAAACCCCUUUACCCUCGUCCUCAACAGCUCGCAGUCAAG,0.385 ± 0.429
4,GGUCACGUCUCAAUCAACUCAUAAGAGGGGGGGAAAACCCCUUUACCCUCACACUCAACAGCUCGCAGUCAAG,0.455 ± 0.444
5,GGUCACGUCUCAAUCAACUCAGUCCCAGGAGUUUCCUCCUGUAAAUUCAACAGCUCGCAGUCAAG,0.371 ± 0.28
6,GGUCACGUCUCAAUCAACUCAUCCUCAGGAGUUUCCUCCUGCAAACUCAACAGCUCGCAGUCAAG,0.314 ± 0.204
7,GGUCACGUCUCAAUCAACUCUUUCUCAGGAGUUUCCUCCUGCAUUUUCAACAGCUCGCAGUCAAG,0.312 ± 0.164
8,GGUCACGUCUCAAUCAACUCAUCUCCAGGAGUUUCCUCCUGCUUUUUCAACAGCUCGCAGUCAAG,0.328 ± 0.198
9,GGUCACGUCUCAAUCAACUCAUCCGCAGGAGUUUCCUCCUGGUAUUUCAACAGCUCGCAGUCAAG,0.483 ± 0.25
10,GGUCACGUCUCAAUCAACUCAAUCCCAGGAGUUUGCUCCUGCAUAUUCAACAGCUCGCAGUCAAG,0.355 ± 0.208
11,GGUCACGUCUCAAUCAACUCAGUCCCAGGAGUUUUCUCCUGCUAAUUCAACAGCUCGCAGUCAAG,0.335 ± 0.235
12,GGUCACGUCUCAAUCAACUCAUCCUCAGGAGUUUGCUCCUGCAUAUUCAACAGCUCGCAGUCAAG,0.313 ± 0.205
13,GGUCACGUCUCAAUCAACUCAUCCCCAGGAGUUUGCUCCUGCAUUCUCAACAGCUCGCAGUCAAG,0.306 ± 0.225
14,GGUCACGUCUCAAUCAACUCAAUCUCAGGAGUUUUCUCCUGCUAUUUCAACAGCUCGCAGUCAAG,0.339 ± 0.222
15,GGUCACGUCUCAAUCAACUCAAUCCCAGGAGUUUCCUCCUGUUUUUUCAACAGCUCGCAGUCAAG,0.312 ± 0.215
16,GGUCACGUCUCAAUCAACUCAGUCUCAGGAGUUUCCUCCUGCUAUUUCAACAGCUCGCAGUCAAG,0.343 ± 0.24
17,GGUCACGUCUCAAUCAACUCUUAAGAGGGGGGGAAAACCCCUUUACCCUCAAAAUCAACAGCUCGCAGUCAAG,0.666 ± 0.398
18,GGUCACGUCUCAAUCAACUCUUAAGAGGGGGGGAAAACCCCUUUACCCUCGCCAUCAACAGCUCGCAGUCAAG,0.455 ± 0.394
19,GGUCACGUCUCAAUCAACUCUUAAGAGGGGGGGAAAACCCCUUUACCCUCAACGUCAACAGCUCGCAGUCAAG,0.385 ± 0.451
20,GGUCACGUCUCAAUCAACUCUUCUCCCAGGGAAAUCCCUGGUAUACUCAACAGCUCGCAGUCAAG,0.329 ± 0.25
21,GGUCACGUCUCAAUCAACUCUUCUCCCAGGGAAAGCCCUGGUAAACUCAACAGCUCGCAGUCAAG,0.33 ± 0.26
22,GGUCACGUCUCAAUCAACUCAACUCCCAGGGAAACCCCUGGUAAAUUCAACAGCUCGCAGUCAAG,0.307 ± 0.342

row,Sequence,binding signal [log2 fold change]
1,GGUCACGUCUCAAUCAACUCAAUCCCCAGGGAAAUCCCUGGUAAAUUCAACAGCUCGCAGUCAAG,0.453 ± 0.315
2,GGUCACGUCUCAAUCAACUCUUCUUCCAGGGAAAUCCCUGGUAAUUUCAACAGCUCGCAGUCAAG,0.413 ± 0.238
3,GGUCACGUCUCAAUCAACUCUUCUUCCAGGGAAAUCCCUGGCAAACUCAACAGCUCGCAGUCAAG,0.309 ± 0.268
4,GGUCACGUCUCAAUCAACUCAUCCCCCAGGGAAAUCCCUGGUUAAUUCAACAGCUCGCAGUCAAG,0.368 ± 0.293
5,GGUCACGUCUCAAUCAACUCAUCGCCCAGGGAAAGCCCUGGUUAAUUCAACAGCUCGCAGUCAAG,0.329 ± 0.337
6,GGUCACGUCUCAAUCAACUCUUCUCCCAGGGAAAUCCCUGGUAAACUCAACAGCUCGCAGUCAAG,0.359 ± 0.267
7,GGUCACGUCUCAAUCAACUCAAUCUCCAGGGAAAUCCCUGGCUAAUUCAACAGCUCGCAGUCAAG,0.315 ± 0.249
8,GGUCACGUCUCAAUCAACUCAAUCUCCAGGGAAAUCCCUGGUUAAUUCAACAGCUCGCAGUCAAG,0.348 ± 0.266
9,GGUCACGUCUCAAUCAACUCAUUAGAGGGGGGGAAAACCCCUUUACCCUCAUCAUCAACAGCUCGCAGUCAAG,0.333 ± 0.443
10,GGUCACGUCUCAAUCAACUCUAAAGAGGGGGGGAAAACCCCUUUACCCUCCUACUCAACAGCUCGCAGUCAAG,0.315 ± 0.441
11,GGUCACGUCUCAAUCAACUCUCAAGAGGGGGGGAAAACCCCUUUACCCUCAUUAUCAACAGCUCGCAGUCAAG,0.622 ± 0.45
12,GGUCACGUCUCAAUCAACUCCUCAGAGGGGGGGAAAACCCCUUUACCCUCCUUAUCAACAGCUCGCAGUCAAG,0.431 ± 0.416
13,GGUCACGUCUCAAUCAACUCUAUAGAGGGGGGGAAAACCCCUUUACCCUCAUCAUCAACAGCUCGCAGUCAAG,0.306 ± 0.416
14,GGUCACGUCUCAAUCAACUCUAAAGAGGGGGGGAAAACCCCUUUACCCUCAUCAUCAACAGCUCGCAGUCAAG,0.394 ± 0.392
15,GGUCACGUCUCAAUCAACUCCUCAGAGGGGGGGAAAACCCCUUUACCCUCAUUAUCAACAGCUCGCAGUCAAG,0.4 ± 0.421
16,GGUCACGUCUCAAUCAACUCACUAGAGGGGGGGAAAACCCCUUUACCCUCAUUAUCAACAGCUCGCAGUCAAG,0.408 ± 0.406
17,GGUCACGUCUCAAUCAACUCACUAGAGGGGGGGAAAACCCCUUUACCCUCAUCGUCAACAGCUCGCAGUCAAG,0.311 ± 0.421
18,GGUCACGUCUCAAUCAACUCUCUAGAGGGGGGGAAAACCCCUUUACCCUCCCAUUCAACAGCUCGCAGUCAAG,0.325 ± 0.44
19,GGUCACGUCUCAAUCAACUCCUCAGAGGGGGGGAAAACCCCUUUACCCUCCCAUUCAACAGCUCGCAGUCAAG,0.356 ± 0.426
20,GGUCACGUCUCAAUCAACUCCCCAGAGGGGGGGAAAACCCCUUUACCCUCAAAUUCAACAGCUCGCAGUCAAG,0.402 ± 0.428
21,GGUCACGUCUCAAUCAACUCCACGGAGGGGGGGAAAACCCCUUUACCCUCAAAUUCAACAGCUCGCAGUCAAG,0.543 ± 0.46
